Rows were chosen to be rich in hits. Some 9.4% of all compounds tested hit in one or more screens of this group.
NPC1 promoter act – qHTS Assay for NPC1 Promoter Activators; Huh7 NPC1 promoter luciferase reporter, 24 h; actives 2.4% (n = 320,000); Potency, µM (top dose mostly 9.22 µM), actives largely listed as activators; also: nearly all actives have a fitted effect of over 60% in size
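Quantitative HTS used a cell-based reporter: Huh7 cells stably bearing the NPC1 promoter upstream of luciferase were treated with compounds for 24 h, and promoter activation was read as luminescence.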
ELG1 DNA repair – qHTS screen for small molecules that inhibit ELG1-dependent DNA repair in human embryonic kidney (HEK293T) cells expressing luciferase-tagged ELG1. Potency, µM (titrated, usually from 46.1 µM), actives largely listed as inhibitors. HEK293T ELG1-luciferase reporter, luminescence, 16 h; DNA damage induced by 5-fluorouridine. actives 2.3% (n = 330,000); also: nearly all actives have a fitted effect of over 55% in size
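Luminescence from the luciferase reporter, measured 30 min after ONE-Glo reagent at room temperature, was the read-out. Beforehand, 2,000 cells per well were exposed for 16 hr at 37 °C to 5-fluorouridine together with compound or vehicle.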
FLuc modulator – qHTS profiling assay for firefly luciferase inhibitor/activator using purifed enzyme and Km concentrations of substrates (counterscreen for miR-21 project). Luciferin 4-monooxygenase (Photinus pyralis), P08659. purified FLuc, Km substrates, luminescence inhibition. Potency, µM (series often up to 57.5 µM), most hits filed as inhibitors. actives 6.9% (n = 360,000); also: nearly all actives have a fitted effect of over 55% in size
Target sequence (P08659 whole entry, looked up): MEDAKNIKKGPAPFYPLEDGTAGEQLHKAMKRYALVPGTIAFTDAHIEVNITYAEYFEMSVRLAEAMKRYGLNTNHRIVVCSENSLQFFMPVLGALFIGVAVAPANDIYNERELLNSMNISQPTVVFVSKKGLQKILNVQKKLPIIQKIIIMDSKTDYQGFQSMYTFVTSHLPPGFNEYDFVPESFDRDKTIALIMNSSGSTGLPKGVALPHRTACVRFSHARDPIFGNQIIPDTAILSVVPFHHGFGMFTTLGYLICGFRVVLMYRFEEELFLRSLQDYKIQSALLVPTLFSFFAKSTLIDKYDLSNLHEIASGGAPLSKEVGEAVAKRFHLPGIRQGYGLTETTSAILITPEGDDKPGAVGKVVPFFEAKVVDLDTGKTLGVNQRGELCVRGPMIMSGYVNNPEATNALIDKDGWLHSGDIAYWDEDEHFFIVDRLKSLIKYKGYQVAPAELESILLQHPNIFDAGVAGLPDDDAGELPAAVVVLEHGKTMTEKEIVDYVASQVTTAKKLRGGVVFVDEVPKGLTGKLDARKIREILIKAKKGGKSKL
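Biochemical qHTS of compounds, final roughly 60 µM downward over six points, against 10 nM purified firefly luciferase using Km concentrations of substrates (10 uM D-luciferin, 10 uM ATP) in Tris acetate pH 7.5 buffer; luminescence output.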
Rab9 promoter act – qHTS Assay for Rab9 Promoter Activators; Huh7 Rab9 promoter-luciferase reporter, luminescence, 24 h; Potency, µM (doses to about 9.22 µM), usual class: activators; actives 2.8% (n = 320,000); AID 485297, 2010; also: nearly all actives have a fitted effect of over 60% in size
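Luminescence from Amplite-detected luciferase (10 minutes, ambient) reports Rab9 promoter activation. Before that, stable Rab9-luciferase Huh7 cells (1500/well, reduced-serum OP-MEM I plus 10% FBS) were exposed to compound for 24 hours at 37C.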
ELG1 genotox – qHTS screen for small molecules that induce genotoxicity in human embryonic kidney (HEK293T) cells expressing luciferase-tagged ELG1; HEK293T ELG1-luciferase reporter, luminescence, 16 h; Potency, µM (highest dose often 46 µM), usual class: activators; actives 1.3% (n = 330,000); also: nearly all actives have a fitted effect of over 60% in size
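After overnight (16 hr) compound treatment at 37 °C, ELG1-luciferase HEK293T cells were lysed with ONE-Glo; luminescence quantified 30 min later at room temperature.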
SMN2 splice up – qHTS Assay for Enhancers of SMN2 Splice Variant Expression | HEK293 SMN2-luciferase splicing reporter, luminescence, 30-36 h | actives 2.8% (n = 210,000) | Potency, µM (highest dose often 46.1 µM), actives largely listed as activators | AID 1458, 2008; also: nearly all actives have a fitted effect of over 55% in size
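qHTS luciferase splicing reporter: luminescence rises when SMN2 exon 7 is included in transfected HEK293 cells. Compound exposure lasted 30-36 h at 37C, with 4.5 mM final sodium butyrate as control, followed by a ONE-Glo read.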
A number is an active result; – = inactive; ? = inconclusive; · = no result given; [ ] = another dose, or the depositor's remark. Calls follow the shape of the dose curve; as a rule, active = well fitted curve in the direction sought with a large enough effect; inconclusive = small, poorly fitted or top-dose-only effect, or another doubt; inactive = no such curve, though single readings can be large; an effect the other way counts as inactive or inconclusive.

SMILES | NPC1 promoter act | ELG1 DNA repair | FLuc modulator | Rab9 promoter act | ELG1 genotox | SMN2 splice up
COc1cccc(C2=NNC(=NCc3ccccc3)SC2)c1 | – | – | 21µM | ? | – | ?
Cc1oc2ccc(O)c(CN3CCCCCC3)c2c1C(=O)Nc1cccc(C(F)(F)F)c1 | · | · | – | · | · | –
COCCOC(=O)c1c(C)nc(SCC(=O)Nc2cccc3ccccc23)c(C#N)c1-c1ccco1 | – | 13µM | – | – | – | –
CCNc1nc(N)nc(-c2cc(Cl)ccc2O)n1 | 4µM | ? | 1.7µM | 1.3µM | ? | 11µM
NNC(=O)c1cc(-c2cccs2)nc2ccccc12 | – | ? | – | – | – | ·
N/C(=N\c1nc2ccccc2o1)NC(=O)c1ccc(F)cc1 | ? | ? | ? | ? | – | –
CCCCCCn1c(NCC)nc2c1c(=O)n(C)c(=O)n2C | – | 5.8µM | – | – | – | –
O=C(CSc1nc2ccccc2s1)N/N=C/c1ccc(C(=O)O)cc1 | – | – | 26.9µM | – | – | –
CCc1ccc(NC(=O)C2CCCN2S(=O)(=O)c2cccc3nsnc23)cc1 (stereo not drawn) | · | · | – | · | · | –
CCc1ccc(CNc2ncnc3onc(-c4ccc(Cl)cc4)c23)cc1 | · | · | – | · | · | –
c1ccc(C2Oc3ccccc3C3CC(c4cccs4)=NN32)cc1 (stereo not drawn) | – | ? | ? | – | – | ?
Cc1ccc(N2CCN(c3ccc(NC(=O)CCC(=O)O)cc3)CC2)cc1 | – | – | – | – | – | –
O=C(c1cccc(Cl)c1)N(Cc1cccc(F)c1)C1CCS(=O)(=O)C1 (stereo not drawn) | · | · | – | · | · | –
Brc1ccc(-n2cnc(-c3ccccc3)c2)cc1 | 1.4µM | ? | 0.95µM | 0.56µM | ? | ·
O=C(O)c1ccc(/C=N/NC(=O)c2cc(-c3cccs3)nc3ccccc23)cc1 | – | – | 6µM | – | – | –
Cc1ccc(C)c(Cn2cnc3ccccc3c2=O)c1 | · | · | – | · | · | –
COC(=O)c1sccc1NC(=O)Nc1cccc(F)c1 | – | – | 12µM | – | – | –
COc1cccc(CNC(=O)CN2C(=O)N(c3c(C)cccc3C)S(=O)(=O)c3ccccc32)c1OC | · | · | – | · | · | ·
O=C(NC1CC1)c1cc2cc3ccccc3nc2s1 | 2.2µM | ? | 11µM | 3.5µM | ? | ·
CC(Cc1cnccn1)NC(=O)c1cc(COc2ccc(F)cc2F)on1 (stereo not drawn) | – | – | – | – | – | ·
Cc1ccc(CSc2nc3c([nH]c4ccccc43)c(=O)n2C)cc1 | · | · | – | · | · | ·
CC(=O)Nc1cc(-c2nc3cc(Cl)ccc3o2)ccc1C | · | · | – | · | · | ·
Cc1ccc2nc(-c3cccnc3)c(Nc3ccccc3C)n2c1 | – | – | – | – | – | –
COC(=O)c1cnn(-c2nc(-c3ccccc3)cs2)c1N | ? | ? | 2.7µM | ? | ? | ·
O=C(O)c1cccc(NC2=C(Cl)C(=O)c3ccccc3C2=O)c1 | – | ? | 17µM | ? | – | –
SMILES | NPC1 promoter act | ELG1 DNA repair | FLuc modulator | Rab9 promoter act | ELG1 genotox | SMN2 splice up
Cc1cc(C(=O)OC2CCOC2=O)c2ccccc2n1 (stereo not drawn) | – | ? | – | – | – | –
Cc1ccc(C(=O)COC(=O)CCC(=O)NC2CCCCC2)cc1C | – | – | 9.5µM | – | – | –
O=C(Cn1cc(SCc2ccc(F)cc2)c2ccccc21)N1CCCCC1 | · | · | – | · | · | ·
N#C[C@@H](N=Nc1ccccc1C(=O)O)C(N)=O | · | · | · | · | · | –[9.22 µM]
COc1ccc(-c2nc3ccccc3s2)cc1NC(=O)c1cc(OC)c(OC)c(OC)c1 | · | · | ? | · | · | –
Cc1ccc(COc2ccc(Br)cc2/C=N/O)cc1 | ? | ? | 13µM | ? | ? | –
Cc1ccc2nc3sc(C(=O)N4CCOCC4)c(N)c3cc2c1 | 0.251µM | ? | 0.12µM | 0.112µM | ? | –
O=C(C[C@@H]1C/C=C\C[C@H](NC(=O)OCC2c3ccccc3-c3ccccc32)C(=O)OC[C@H]2CCCN2C1=O)N[C@@H](CO)Cc1ccccc1 | · | 15µM | · | · | – | ·
COc1ccc(C(C)C)cc1S(=O)(=O)NCCc1c(C)[nH]c2ccc(C)cc12 | · | · | – | · | · | –
CCC/C=C/C(C)O (stereo not drawn) | · | · | · | · | · | –
Cc1cc2nc(-c3ccc(SCC(=O)N4CCc5ccccc54)nc3)[nH]c2cc1C | 1.1µM | ? | 0.13µM | 0.5µM | ? | 2.5µM
COc1ccc(CCNC(=O)CSc2nc(-c3ccc(F)cc3)cc(C(F)(F)F)n2)cc1OC | · | · | – | · | · | –
Cc1ccc(CN(C(=O)c2cc3ccccc3oc2=O)C2CCS(=O)(=O)C2)cc1 (stereo not drawn) | ? | ? | 17µM | ? | – | –
CCCCn1nnc(NC(=O)c2cc3ccccc3o2)n1 | 3.2µM | ? | ? | 1.6µM | 6.5µM | ?
CCOC(=O)N1CCN(C(=O)c2cc(COc3cccc(C(C)=O)c3)on2)CC1 | – | ? | ? | ? | – | ·
CCOC(=O)C1(Cc2ccccc2)CCCN(C(=O)C=C(C)C)C1 (stereo not drawn) | ? | ? | 16.9µM | 3.55µM | ? | ·
O=C(N/N=C/C(Br)=C/c1ccccc1)c1n[nH]c2c1CCC2 | ? | ? | 2.7µM | – | ? | 10µM
CC(C)c1ccc(-c2noc(SCC(=O)N(C)c3ccc(F)cc3)n2)cc1 | · | · | 6.01µM | · | · | ·
C/C(=N\NC(=O)c1cc(-c2cccs2)nc2ccccc12)c1ccccn1 | – | – | 24µM | – | – | –
COc1cccc(C(=O)COC(=O)c2cc(-c3cccs3)nc3ccccc23)c1 | · | · | – | · | · | –
O=C(NC(Cc1c[nH]c2ccccc12)C(=O)Nc1ccc(F)cc1)c1cccs1 (stereo not drawn) | – | ? | – | – | – | –
O=C(O)c1ccc2c(c1)C(=O)N([C@H](Cc1ccc(O)cc1)C(=O)O)C2=O | – | · | – | – | · | ·
CC(C)Oc1ncnc2c1[nH]c1ccccc12 | – | ? | 15.1µM | – | – | ·
CCc1ccc(/C=C2\SC(=S)N(CCC(=O)N3CCN(C)CC3)C2=O)cc1 | – | – | 2.7µM | – | – | –
Cc1ccc(-c2nnc(Nc3ccc(O)cc3)c3ccccc23)cc1S(=O)(=O)NC(C)(C)CO | · | · | 19µM | · | · | –
O=C(O)CCSCc1ccccc1 | · | · | · | · | · | –[9.22 µM]
CC(C)CC(=O)Nc1ccc(Oc2ccc(NC(=O)CC(C)C)cc2)cc1 | – | – | – | – | – | ·
